# Laboratory results reported in PubChem BioAssay (NCI).
# About 83,000 compounds went through this panel and 20% of them were active in at least one assay; those are over-represented in the sample as a whole.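 Values shown are percent growth following 48 h exposure of cells in 96-well plates to a single concentration of compound; below 10 was considered active.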 Unmarked numbers belong to inactive results. The source made the active and inactive calls.
# Test system: SF-295 CNS
# Assay: NCI-60 one-dose screen, 48 h (100 = growth as untreated, 0 = no growth, -100 = all killed)
# Conditions: 10 µM unless noted
row,SMILES,growth
1,CCn1c(Cc2ccccc2Nc2c(Cl)cccc2Cl)nnc1SCC(=O)Nc1cccc(OC)c1,81.9%
2,COc1ccc2nc(C)cc(Sc3nc4ccccc4s3)c2c1,82.5%
3,COc1cnc2c(c1)C(=O)c1c-2n(CCCN2CCN(C)CC2)c(=O)c2cc(Cl)ccc12,35.5%
4,c1cn2cc(-c3ccc4ncn(C5CCCCC5)c4c3)nc(-c3ccc4c(c3)ncn4C3CCCCC3)c2n1,-86.5% (active)
5,CN1C(=O)N(C)C2C1NN=c1s/c(=C\c3ccc(C(F)(F)F)cc3)c(=O)n12 (stereo not drawn),10.4%
6,CN1C(=O)N(C)C2C1NN=c1s/c(=C\c3ccsc3)c(=O)n12 (stereo not drawn),25%
7,C/C(=N\Nc1ccc([N+](=O)[O-])cn1)c1ccc(N)cc1,128%
8,COc1ccccc1/C=N\Nc1ccc([N+](=O)[O-])cn1,96.3%
9,CCCCCCCCCCCCCCCCCC(=O)[O][Sn]([CH2]CCC)([CH2]CCC)[CH2]CCC,-85.3% (active)
10,C[C@H](NC(=O)c1snnc1C1CC1)c1c(F)cccc1Cl,96.8%
11,CC(C)c1cccc(C#N)c1,107%
12,CN1C(=O)N(C)C2C1NN=c1s/c(=C\c3ccc(Br)cc3)c(=O)n12 (stereo not drawn),23.1%
13,O=C1SCN(Cc2ccccc2)CN1Cc1ccccc1,110%
14,C[N+](C)(C)CC(=O)N/N=C\c1ccco1,106%
15,COc1cc(C2CC(c3ccc(Cl)cc3)=NN2C(C)=O)ccc1Oc1nc2c(c(=O)n(C)c(=O)n2C)n1C (stereo not drawn),62.6%
16,CCN1CCN(Cc2ccc(NC(=O)Nc3ccc(-n4ccc5c(NC(=O)c6ccccc6)nccc54)cc3)cc2C(F)(F)F)CC1,-18.9% (active)
17,Nc1nc(N)c2cc(NCc3ccc(Cl)c(Cl)c3)ccc2n1,-80.5% (active)
18,O=c1oc2ccccc2cc1-c1cc(-c2ccc(-c3cc(-c4cc5ccccc5oc4=O)nc(-c4cc5ccccc5oc4=O)c3)cc2)cc(-c2cc3ccccc3oc2=O)n1,111%
19,C=C1C(=O)O[C@H]2[C@H]1CC/C(COC(=O)N[C@@H](Cc1c[nH]c3ccccc13)C(=O)OC)=C\CC[C@@]1(C)O[C@@H]21,72.3%

row,SMILES,growth
1,COc1cc(OC)c(Cl)cc1N,135%
2,COC(=O)c1ccc2c(c1)nc(-c1cc3ccccc3[nH]c1=O)n2-c1cc(C(C)(C)C)[nH]n1,93.8%
3,Fc1ccc(-c2nc(-c3ccc(-c4nc5ccc(F)cc5[nH]4)cc3)no2)cc1,73.4%
4,CCCC(CCC)(C(N)=O)C(=O)O,107%
5,CNC(=O)OC1C(O[C@H]2C[C@H]3[C@@H]4CC=C5C[C@@H](O)CC[C@]5(C)[C@H]4CC[C@]3(C)[C@H]2[C@H](C)C(=O)CCC(C)C)OCC(O)C1OC1OCC(O)C(O)C1OC(=O)c1ccc(OC)cc1 (stereo partly drawn),-63.3% (active)
6,CC(=O)O[C@@H]1CC2C(C)(C)CCCC2(C)C2=C1C(=O)C(C(C)C)=CC2=O (stereo partly drawn),-34.1% (active)
7,CC(=O)Oc1c(Cl)c(Cl)c(Cl)c(Cl)c1Cl,97.7%
8,Oc1c(C(Nc2ccccc2Br)c2ccccc2)ccc2cccnc12 (stereo not drawn),13.6%
9,O=C1C(Cl)=C(Nc2cccc3ccccc23)C(=O)c2ccccc21,95.1%
10,Nc1c(C(=O)Nc2ccccc2)sc2nc3c(cc12)C(=O)CCC3,-12.4% (active)
11,CCOCCNc1ccc(S(=O)(=O)c2ccc(N)cc2)cc1N,96.2%
12,CCCCSc1ncnc2c1ncn2C1CCCCO1 (stereo not drawn),111%
13,CCNCCCn1c2c(c3ccc(Cl)cc3c1=O)C(=O)c1cc(OC)cnc1-2,15.5%
14,COc1ccc2nc3ccccc3c(NCc3ccc(C)cc3)c2c1,23.6%
15,C=CCOC(=O)C1=C(C)NC2=C(C(=O)CCC2)C1c1ccc(F)cc1 (stereo not drawn),102%
16,O=C(O)C(CCc1ccccc1)NCc1ccccc1 (stereo not drawn),103%
17,COc1ncnc2[nH]cc(CN3CCN(c4ccc(F)cc4)CC3)c12,98.1%
18,O=S(=O)(Cc1ccc(Cl)cc1Cl)c1ccc(Cl)cc1,2.18% (active)
19,COc1ccc(-c2nc3ccccc3n3cccc23)cc1,114%
